Screens (PubChem)
This is a sample that favours compounds with a hit; in the whole collection about 4.5% have one here.
Rtt109 HAT inh: inhibitors of C. albicans Rtt109/Vps75 HAT, primary screen, biochemical, ThioGlo CoA-SH fluorescence, plate reader. Histone acetyltransferase RTT109 (Candida albicans (strain SC5314 / ATCC MYA-2876)), …. purified Rtt109/Vps75, 4 h. inhibition, % at 34.9 µM. 0.16% of 330,000 active. AID 540336, 2011;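 active = inhibition of at least 50% in every replicate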
Target sequence (Q5AAJ8 whole entry, looked up): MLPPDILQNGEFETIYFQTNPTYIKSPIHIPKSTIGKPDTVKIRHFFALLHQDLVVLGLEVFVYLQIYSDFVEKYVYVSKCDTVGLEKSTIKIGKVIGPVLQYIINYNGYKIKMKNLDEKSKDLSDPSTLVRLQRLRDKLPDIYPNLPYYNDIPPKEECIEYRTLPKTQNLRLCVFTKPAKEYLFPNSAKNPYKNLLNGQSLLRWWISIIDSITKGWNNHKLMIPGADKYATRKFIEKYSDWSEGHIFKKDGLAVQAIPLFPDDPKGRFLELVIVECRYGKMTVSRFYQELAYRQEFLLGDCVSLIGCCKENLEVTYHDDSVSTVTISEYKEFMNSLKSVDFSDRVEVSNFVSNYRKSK
Rce1 inhib: yeast Rce1p protease inhibitors, primary screen, biochemical, fluorescence, cell-free homogeneous | yeast membranes, quenched prenylated peptide cleavage fluorescence | calls only | 0.27% of 290,000 active | AID 2563, 2010;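 active = fall in fluorescence gain of 50% or more versus controls, with final raw signal at or below 3038400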
HDAC3 inh: HDAC3 deacetylase inhibitors, primary screen, biochemical, fluorescence, cell-free homogeneous; Histone deacetylase 3 (Homo sapiens), O15379; recombinant HDAC3, fluorogenic peptide/trypsin coupled; inhibition, % at 8.3 µM; 0.15% of 320,000 active; AID 2718, 2010; in the data active = inhibition above about 26%, passing the limit was not always enough
ALR inh: inhibitors of human ALR sulfhydryl oxidase, primary screen, biochemical, H2O2 detection, HRP-luminol luminescence, single point; purified ALR, DTT oxidation; 3.8% of 290,000 active; inhibition, % (concentration not given with the values);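 active = mean replicate inhibition above about 79%, with every replicate also reaching it, limit read from the data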
GRK2 aptamer HTS: compounds blocking aptamer binding on GRK2 – biochemical, human GRK2, bead flow cytometry, HTS, primary screen | 0.59% of 330,000 active | inhibition of aptamer binding, % at 10 µM | AID 488847, 2010 | Beta-adrenergic receptor kinase 1 (Homo sapiens), P25098 | FAM-aptamer displacement from GRK2;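 active = inhibition of aptamer binding above 40%, roughly 3 SD of noise, on plates passing a quality check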;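 also: median bead fluorescence of bound FAM aptamer so fluorescent compounds give negative values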
Efflux pump mplx: inhibitors of Candida efflux pumps in yeast, primary screen, S. cerevisiae, Nile Red, multiplex; S. cerevisiae Candida pump triplex; inhibition, % at 10 µM; 0.44% of 330,000 active; AID 485275, 2010;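 active = plate passing quality check with inhibition over a set limit, or well fluorescence over plate mean plus 4 SD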;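 also: Nile Red retained in pooled yeast measured as flow cytometry median fluorescence; higher means more Nile Red kept so more efflux inhibition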
A number is an active result; . = inactive; ? = inconclusive; / = no result shown; + = active, no number.

SMILES | Rtt109 HAT inh | Rce1 inhib | HDAC3 inh | ALR inh | GRK2 aptamer HTS | Efflux pump mplx
O=S(=O)(c1cccc(-c2csc(-c3cccnc3)n2)c1)N1CCOCC1 | . | . | . | 99.2 | . | .
O=C(Nc1ccc(-c2nc3ccccc3s2)cc1)C1=COCCO1 | . | . | . | . | 48.0 | .
CC(=O)Nc1ccc(NC(=O)c2ccc3c(c2)CCN3S(C)(=O)=O)cc1 | . | . | . | . | . | .
COC(=O)C1=C(O)/C(=C\c2ccc(CNS(=O)(=O)c3ccccc3)o2)N=C1C | . | . | . | . | 72.0 | .
CCOn1c(=O)c(-c2cc3ccccc3o2)[n+]([O-])c2ccccc21 | . | . | . | 92.6 | . | .
CN(c1ccccc1)c1ccc(/C=C(\CCC(=O)O)c2nc3ccccc3s2)cc1[N+](=O)[O-] | . | . | . | . | . | .
CCCCc1cc(=O)oc2c(CN(C)C)c(O)ccc12 | . | ? | . | 94 | . | .
Cc1cc(C(=O)Nc2ccncc2)c(C)o1 | 50.6 | / | / | / | / | /
COc1cccc(N2CCN(Cc3ccsc3)CC2)c1 | . | . | . | 88.6 | . | .
COc1ccc(Br)cc1CNC(=O)c1ccc2c(c1)N(C)CCS2 | . | . | . | . | . | .
O=C1NCCN(Cc2ccc(F)cc2)C1CC(=O)N1CC=C(c2ccccc2)CC1 (stereo not drawn) | . | . | . | . | . | .
CC1=NN(c2ccccc2)C(=O)C1c1ccccc1 (stereo not drawn) | . | . | . | 94 | . | .
CCOC(=O)c1cc2c(=O)n3ccccc3nc2n(Cc2ccco2)c1=NC(=O)c1ccccc1OCC | . | . | . | 89.6 | . | .
CCCN(C(=O)CSc1ncnc2sccc12)c1c(N)n(Cc2ccccc2)c(=O)[nH]c1=O | . | / | . | / | . | .
CC(=O)Nc1ccc(NC(=O)CSc2nc3[nH]ncc3c(=O)n2-c2ccccc2)cc1 | . | . | . | . | . | .
CCN(CC)c1ccc(CN(C(=O)c2cc(OC)c(OC)c(OC)c2)C2CCS(=O)(=O)C2)cc1 (stereo not drawn) | . | . | . | 94 | . | .
CCN(CC)c1ccc(NC(=O)OC)cc1 | . | . | . | 91.2 | . | .
COc1c([N+](=O)[O-])cc(C(=O)NNC(=O)c2ccc(C)cc2)cc1[N+](=O)[O-] | . | . | . | . | . | .
COc1ccccc1N1C(=O)CC(N2CCN(c3ccc(F)cc3)CC2)C1=O (stereo not drawn) | . | . | ? | 97 | . | .
CN(C)C(CNC(=O)c1cc(S(=O)(=O)N(C)Cc2ccccc2)ccc1Cl)c1ccco1 (stereo not drawn) | . | . | . | . | . | .
CCn1c(-c2cccs2)nc2ccccc21 | . | + | . | . | . | .
Cn1c(-c2ccccc2)cnc1NCc1ccccc1 | . | . | . | . | . | .
COc1ccc(NC(=O)Nc2nnc(-c3cccs3)s2)cc1 | 62 | . | . | / | . | .
COc1cc(/C=N/NS(=O)(=O)c2ccc(Br)cc2)ccc1O | . | . | . | 99 | . | .
CCOc1cc(CNc2ccc3c(c2)CCC3)ccc1O | . | . | . | . | . | .
SMILES | Rtt109 HAT inh | Rce1 inhib | HDAC3 inh | ALR inh | GRK2 aptamer HTS | Efflux pump mplx
C=CCNC(=O)C1CC2Cn3c(nc4cc(Cl)c(Cl)cc43)C2N1C (stereo not drawn) | . | . | . | / | . | .
O=C(c1ccc(OCCN2CCCCC2)cc1)c1c(-c2ccc(O)cc2)sc2cc(O)ccc12 | ? | . | . | 90.9 | . | .
CCSc1nnc(NC(NC(=O)c2ccco2)(C(F)(F)F)C(F)(F)F)s1 | . | . | . | . | . | .
Cn1cnc([N+](=O)[O-])c1Sc1ccc(C(C)(C)C)cc1 | . | . | . | . | . | .
COc1cccc(NC(=S)N(CCCN2CCOCC2)C(C)c2cc3ccccc3o2)c1 (stereo not drawn) | . | . | . | . | . | .
Cc1c(C#N)c(=O)c(-[n+]2ccccc2)c([S-])n1-c1ccc(Cl)cc1 | . | . | . | . | . | .
O=C(NCc1ccco1)C1CCN(S(=O)(=O)c2cccc3cccnc23)CC1 | . | . | . | . | . | .
